Where “and” joins values, the source holds several entries; their conditions need not be identical. Identical values can stand only once. Inconclusive results are not listed. A structure can be active in one record and inactive in another. Calls of active or inactive are those of the source. Calls follow the shape of the dose curve; as a rule, active = well fitted curve in the direction sought with a large enough effect in the repeat runs; inconclusive = weak or mixed curves; inactive = no such curve, though single readings can be large; an effect the other way counts as inactive or inconclusive.
target: Nuclear receptor subfamily 1 group I member 2 (Homo sapiens) (UniProt O75469); assay: Human pregnane X receptor (PXR) small molecule agonists, qHTS assay (AID 1346982); details: PXR-Luc HepG2, CYP3A4 luciferase reporter, 24 h; series mostly up to 92.4 µM; also: nearly all actives have a fitted effect of over 35% in size; also: potency is read from the fitted curve at half-maximal effect
How it was run: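 Agonist mode: luminescence from ONE-Glo after 24 h compound exposure at 37C in HepG2 cells carrying hPXR-responsive CYP3A4 luciferase, plated in charcoal-stripped serum medium 5 h beforehand.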
% is scaled to controls: 0 for no effect and ±100 for the full control effect.

Sequence of Nuclear receptor subfamily 1 group I member 2 (Homo sapiens) (O75469 whole entry, looked up): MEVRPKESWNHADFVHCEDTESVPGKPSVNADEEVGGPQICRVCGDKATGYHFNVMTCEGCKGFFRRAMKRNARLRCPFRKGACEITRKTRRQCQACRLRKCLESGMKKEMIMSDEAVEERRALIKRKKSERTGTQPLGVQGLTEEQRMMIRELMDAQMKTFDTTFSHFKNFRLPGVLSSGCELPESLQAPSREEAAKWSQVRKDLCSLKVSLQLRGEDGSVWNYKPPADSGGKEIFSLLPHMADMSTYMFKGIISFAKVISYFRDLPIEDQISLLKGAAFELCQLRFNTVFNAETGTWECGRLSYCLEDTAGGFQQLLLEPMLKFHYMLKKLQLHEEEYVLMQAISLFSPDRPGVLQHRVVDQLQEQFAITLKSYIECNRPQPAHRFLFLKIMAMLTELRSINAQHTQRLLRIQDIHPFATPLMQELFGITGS

SMILES | Potency | activation
CCN(CCC#N)c1ccc(N=Nc2c(Cl)cc([N+](=O)[O-])cc2Cl)cc1 | 12.2 µM (active) | 
CCCCC(CC)COP(=O)(O)OCC(CC)CCCC (centres undefined) | 61.3 µM (active) and 54.5 µM (active) | 
C/C(=C(/OCCOc1ccc(Cl)cc1)c1ccc(Cl)cc1Cl)n1ccnc1 | 10.6 µM (active) | 
Oc1c(Cl)cc(Cl)c2cccnc12 | 26.6 µM (active) | 
O=C(OC[C@H]1O[C@@H](OC(=O)c2cc(O)c(O)c(OC(=O)c3cc(O)c(O)c(O)c3)c2)[C@H](OC(=O)c2cc(O)c(O)c(OC(=O)c3cc(O)c(O)c(O)c3)c2)[C@@H](OC(=O)c2cc(O)c(O)c(OC(=O)c3cc(O)c(O)c(O)c3)c2)[C@@H]1OC(=O)c1cc(O)c(O)c(OC(=O)c2cc(O)c(O)c(O)c2)c1)c1cc(O)c(O)c(OC(=O)c2cc(O)c(O)c(O)c2)c1 |  | -5.98% [at 19 µM] (inactive)
C/C=C(\C)C(=O)OCc1ccccc1 | inactive | 
O=CC=C(c1ccccc1)c1ccccc1 | 69.1 µM (active) | 
COc1cc(/C=C/C(=O)O[C@H]2CC[C@]34C[C@]35CC[C@]3(C)[C@@H]([C@H](C)CCC=C(C)C)CC[C@@]3(C)[C@@H]5CC[C@H]4C2(C)C)ccc1O | inactive | 
CC(C)=CCOc1ccc(/C=C/C(=O)c2ccc(OCC=C(C)C)cc2OCC(=O)O)cc1 | inactive | 
Nc1ccccc1O | 13.5 µM (active) | 
c1cc(C(c2ccc(OCC3CO3)cc2)c2ccc(OCC3CO3)cc2)ccc1OCC1CO1 (centres undefined) | 27.3 µM (active) | 
S=c1[nH]c2ccccc2s1 | 30.6 µM (active) | 
O=C1C=CC(=O)N1 | inactive | 
CCCCCCCCn1sc(Cl)c(Cl)c1=O | 61.1 µM (active) | 
O=C(O)c1ccc(Cl)c(Cl)c1 | inactive | 
Nc1cc(C(F)(F)F)ccc1S | 13.3 µM (active) | 
CO[Si](CCCNc1ccccc1)(OC)OC | inactive | 
O=c1cccccc1O | 69.9 µM (active) | 
O=C1c2ccccc2Cc2ccccc21 | 27.5 µM (active) | 
NC(=NCCCCCCN=C(N)/N=C(\N)Nc1ccc(Cl)cc1)/N=C(\N)Nc1ccc(Cl)cc1 | 2.41 µM (active) and inactive | 
C=C(C)C(=O)OCC[N+](C)(C)C | inactive | 
OCc1c[nH]c2ccccc12 | 24.3 µM (active) | 
CCC1OCC(COc2ccc(Oc3ccccc3)cc2)O1 (centres undefined) | 34.4 µM (active) | 
OCCCCCCCCCCCCBr | inactive | 
Cc1oc(-c2ccccc2)nc1CCC(=O)c1ccc(CC2SC(=O)NC2=O)cc1 (centres undefined) | inactive | 
CCOC(=O)c1nc(C(Cl)(Cl)Cl)n(-c2ccc(Cl)cc2Cl)n1 | 19.3 µM (active) | 
CCCCCCCCOC(=O)c1ccc(O)cc1 | 30.5 µM (active) and inactive | 
COC(=O)c1cc(Cl)ccc1OC | inactive | 

target: Nuclear receptor subfamily 1 group I member 2 (Rattus norvegicus) (UniProt Q9R1A7); assay: Rat pregnane X receptor (rPXR) activation by small molecules, qHTS assay (AID 1346983); details: rPXR luciferase reporter cells, One-Glo luminescence, 24 h; max activation: stronger effect = higher value; also: nearly all actives have a fitted effect of over 20% in size
How it was run: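 Cell-based rPXR activation assay: rPXR cells, 2,000 per well, rested 5hr at 37 C, then exposed to compounds in DMSO for 24 hr at 37 C. Luciferase activity read by One-Glo luminescence after 30 min at room temperature.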

Sequence of Nuclear receptor subfamily 1 group I member 2 (Rattus norvegicus) (Q9R1A7 whole entry, looked up): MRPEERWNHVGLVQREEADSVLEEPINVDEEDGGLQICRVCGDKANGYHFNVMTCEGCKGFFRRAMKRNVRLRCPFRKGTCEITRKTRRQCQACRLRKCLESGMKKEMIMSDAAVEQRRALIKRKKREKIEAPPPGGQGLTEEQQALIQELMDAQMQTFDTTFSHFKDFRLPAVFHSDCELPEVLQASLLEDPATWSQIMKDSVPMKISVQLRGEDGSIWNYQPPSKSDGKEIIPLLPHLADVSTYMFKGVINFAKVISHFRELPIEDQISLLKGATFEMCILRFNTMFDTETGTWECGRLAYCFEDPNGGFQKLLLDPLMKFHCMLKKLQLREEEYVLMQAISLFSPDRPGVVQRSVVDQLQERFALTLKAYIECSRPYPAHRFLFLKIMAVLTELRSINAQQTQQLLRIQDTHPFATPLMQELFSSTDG

SMILES | max activation
Oc1c(Cl)cc(Cl)c2cccnc12 | 4.53% (inactive)
O=C(OC[C@H]1O[C@@H](OC(=O)c2cc(O)c(O)c(OC(=O)c3cc(O)c(O)c(O)c3)c2)[C@H](OC(=O)c2cc(O)c(O)c(OC(=O)c3cc(O)c(O)c(O)c3)c2)[C@@H](OC(=O)c2cc(O)c(O)c(OC(=O)c3cc(O)c(O)c(O)c3)c2)[C@@H]1OC(=O)c1cc(O)c(O)c(OC(=O)c2cc(O)c(O)c(O)c2)c1)c1cc(O)c(O)c(OC(=O)c2cc(O)c(O)c(O)c2)c1 | -10.1% (inactive)
COc1cc(/C=C/C(=O)O[C@H]2CC[C@]34C[C@]35CC[C@]3(C)[C@@H]([C@H](C)CCC=C(C)C)CC[C@@]3(C)[C@@H]5CC[C@H]4C2(C)C)ccc1O | -10.7% (inactive)
C[C@H]1[C@H]2CC[C@H]3[C@@H]4CC=C5C[C@@H](N(C)C)CC[C@]5(C)[C@H]4CC[C@]23CN1C | -5.76% (inactive)
CCc1oc2ccccc2c1C(=O)c1cc(Br)c(O)c(Br)c1 | -3.61% (inactive)
CC(C)=CCOc1ccc(/C=C/C(=O)c2ccc(OCC=C(C)C)cc2OCC(=O)O)cc1 | -3.35% (inactive)
O=C1Cc2cc(CCN3CCN(c4nsc5ccccc45)CC3)c(Cl)cc2N1 | -10.8% (inactive)

target: Nuclear receptor subfamily 1 group I member 2 (Homo sapiens) (UniProt O75469); assay: Human pregnane X receptor (PXR) activation by small molecules, qHTS assay (AID 1346985); details: DPX-2 HepG2 CYP3A4-luciferase, 24 h; series mostly up to 38.3 µM; also: nearly all actives have a fitted effect of over 40% in size; also: potency is read from the fitted curve at half-maximal effect
How it was run: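 DPX-2 cells (HepG2 co-transfected with a PXR response element and a CYP3A4-promoter luciferase construct) were seeded at 2,000 per well, rested 5 hr at 37C, then exposed to DMSO-dissolved compounds for 24 hr. Activation was read as luciferase luminescence.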

SMILES | Potency
Oc1c(Cl)cc(Cl)c2cccnc12 | 28.2 µM (active)
O=C(OC[C@H]1O[C@@H](OC(=O)c2cc(O)c(O)c(OC(=O)c3cc(O)c(O)c(O)c3)c2)[C@H](OC(=O)c2cc(O)c(O)c(OC(=O)c3cc(O)c(O)c(O)c3)c2)[C@@H](OC(=O)c2cc(O)c(O)c(OC(=O)c3cc(O)c(O)c(O)c3)c2)[C@@H]1OC(=O)c1cc(O)c(O)c(OC(=O)c2cc(O)c(O)c(O)c2)c1)c1cc(O)c(O)c(OC(=O)c2cc(O)c(O)c(O)c2)c1 | 10 µM (active)
COc1cc(/C=C/C(=O)O[C@H]2CC[C@]34C[C@]35CC[C@]3(C)[C@@H]([C@H](C)CCC=C(C)C)CC[C@@]3(C)[C@@H]5CC[C@H]4C2(C)C)ccc1O | inactive
O=C1Cc2cc(CCN3CCN(c4nsc5ccccc45)CC3)c(Cl)cc2N1 | inactive

Reference: PubChem BioAssay (Tox21)
